PLK1 PBD inh: qHTS for Inhibitors of PLK1-PDB (polo-like kinase 1 - polo-box domain): Primary Screen. Serine/threonine-protein kinase PLK1 (Homo sapiens), P53350. Plk1 PBD binding of FITC phosphopeptide, fluorescence polarization. Potency, µM, for inactives: max response, negative = inhibition, usual class: inhibitors. 360,000 compounds, 2.8% hits; also: potency is read from the fitted curve at half-maximal effect; series mostly up to about 57 µM; % is scaled to controls: 0 for no effect and ±100 for the full control effect; nearly all actives have a fitted effect of over 65% in size
KAT2A inh: qHTS Assay for Inhibitors of GCN5L2; GCN5L2 HAT assay, ThioGlo1 CoA-SH fluorescence; Potency, µM (series often up to 58.9 µM), without a hit: top-dose activity change, negative = inhibition, most hits filed as inhibitors; 390,000 compounds, 0.21% hits; AID 504327, 2011; also: potency is read from the fitted curve at half-maximal effect; % is scaled to controls: 0 for no effect and ±100 for the full control effect
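Compounds, pin-transferred from DMSO stocks, meet 20nM GCN5L2 for 15 min before the reaction begins with H3(1-25) peptide (75uM) and acetyl-CoA (70uM). Thiol-reactive ThioGlo1 reports CoA release over 20 min at room temperature.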
HP1b binding inh: HTS for Inhibitors of HP1-beta Chromodomain Interactions with Methylated Histone Tails | Potency, µM (top dose mostly 114 µM), without a hit: top-dose activity change, negative = inhibition, hits mostly inhibitors | AlphaScreen HP1-beta / biotin-H3K9me3 peptide binding | Chromobox protein homolog 1 (Homo sapiens), P83916 | 390,000 compounds, 0.56% hits; also: potency is read from the fitted curve at half-maximal effect; nearly all actives have a fitted effect of over 70% in size
Target sequence (P83916 whole entry, looked up): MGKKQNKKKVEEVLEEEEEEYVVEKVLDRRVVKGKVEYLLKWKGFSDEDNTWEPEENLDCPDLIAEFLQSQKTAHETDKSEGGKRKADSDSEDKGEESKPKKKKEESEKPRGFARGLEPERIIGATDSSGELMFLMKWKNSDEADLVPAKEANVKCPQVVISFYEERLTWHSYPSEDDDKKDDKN
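Compound inhibition of the preformed complex between 50 nM HP1-beta and 50 nM biotinylated H3K9me3 peptide was read by AlphaScreen. Buffer was PBS pH 7.4 with 0.01% Tween-20. Incubations ran 30 min at room temperature, with 10 ug/mL donor/acceptor beads.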
JMJD2A Tudor inh: qHTS Assay for Inhibitors of JMJD2A-Tudor Domain; AlphaScreen JMJD2A-Tudor / H3K4me3 peptide binding; 390,000 compounds, 4.4% hits; AID 504339, 2011; Potency, µM (series often up to 114 µM), for the others: top-dose activity change, negative = inhibition, actives largely listed as inhibitors; Lysine-specific demethylase 4A (Homo sapiens), O75164; also: potency is read from the fitted curve at half-maximal effect; % is scaled to controls: 0 for no effect and ±100 for the full control effect; nearly all actives have a fitted effect of over 50% in size
BAZ2B inh: qHTS Assay for Inhibitors of BAZ2B; Bromodomain adjacent to zinc finger domain protein 2B (Homo sapiens), Q9UIF8; AlphaScreen BAZ2B-H3K14Ac peptide displacement; Potency, µM (doses to about 114 µM), without a hit: top-dose activity change, negative = inhibition, most hits filed as inhibitors; 360,000 compounds, 4.4% hits; AID 504333, 2011; also: potency is read from the fitted curve at half-maximal effect; % is scaled to controls: 0 for no effect and ±100 for the full control effect; nearly all actives have a fitted effect of over 60% in size
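Multi-concentration screen (max 110 uM) measuring displacement of acetylated histone H3 peptide from BAZ2B by AlphaScreen, using 50 nM protein, 50 nM peptide and 10 ug/mL streptavidin donor plus Ni-chelate acceptor beads.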
PI5P4K alpha inh: qHTS for Inhibitors of phosphatidylinositol 5-phosphate 4-kinase (PI5P4K) | PI5P4Kalpha enzyme, ADP-Glo luminescence, 60 min; hits give low values | max response, % | 330,000 compounds, 1.2% hits | AID 652105, 2013; active = max response of -50% or lower; inconclusive = between -30% and -50%; inactive = -30% or higher; also: value at the top dose of about 77 µM; % is scaled to controls: 0 for no effect and ±100 for the full control effect
Target sequence (P48426 whole entry, looked up): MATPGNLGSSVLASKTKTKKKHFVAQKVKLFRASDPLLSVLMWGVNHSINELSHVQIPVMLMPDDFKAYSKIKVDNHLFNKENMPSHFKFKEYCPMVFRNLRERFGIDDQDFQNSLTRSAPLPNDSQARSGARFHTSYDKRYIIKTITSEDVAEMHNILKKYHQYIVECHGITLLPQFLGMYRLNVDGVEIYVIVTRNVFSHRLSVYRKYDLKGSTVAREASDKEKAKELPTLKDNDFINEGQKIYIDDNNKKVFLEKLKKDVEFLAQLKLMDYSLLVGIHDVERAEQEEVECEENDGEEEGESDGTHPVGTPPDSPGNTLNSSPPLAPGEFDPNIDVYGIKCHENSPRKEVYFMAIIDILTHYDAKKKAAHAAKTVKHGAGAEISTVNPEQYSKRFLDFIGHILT
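ADP-Glo luminescence end-point read after a 60 min room-temperature kinase reaction of PI5P4Kalpha plus substrate, initiated with ATP at 5 microM final. Buffer: 0.038 M HEPES pH 7.4, EGTA, 0.1% CHAPS, 5% DMSO.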
Starred values were filed as active, the others as inactive; ? = inconclusive; . = not tested or not shown; ! = not confirmed by another sample; [ ] = another dose, or the depositor's remark. Only some compounds are listed: those with a hit (about 7% of all), similar ones and a draw of the others. Unless noted, calls follow the shape of the dose curve; as a rule, active = well fitted curve in the direction sought with a large enough effect; inconclusive = small, poorly fitted or top-dose-only effect, or another doubt; inactive = no such curve, though single readings can be large; an effect the other way counts as inactive or inconclusive.

SMILES | PLK1 PBD inh | KAT2A inh | HP1b binding inh | JMJD2A Tudor inh | BAZ2B inh | PI5P4K alpha inh
Cc1ccc(S(=O)(=O)N2CCOCC2)cc1NC(=O)CNCc1ccccn1 | -14% | -12% | 83% | -12%[11.4 µM] | 32µM* | 1
CCCCNCCOCCSc1ccc(Cl)cc1 | -1% | 19% | ? | 1.4µM* | ? | 0
COC(=O)c1ccc(NC(=O)CS(=O)(=O)Cc2ccccc2)cc1 | 27µM* | 0% | -14% | -15%[11.4 µM] | 9% | -13
COc1ccccc1NC(=O)c1cc2cc3ccc(OC)c(Cl)c3nc2s1 | . | -24% | 5%[57 µM] | 56µM* | 79µM* | .
CN1OC[C@@H]2CN(Cc3cc(Cl)cc(Cl)c3)[C@H](c3cccc(Oc4ccccc4)c3)C[C@@H]21 | -9% | . | -2% | 89µM* | . | 31
Cc1ccc(O)c2ncccc12 | . | 3% | . | . | . | .
Cc1ccsc1CN1CCN(c2ccccn2)CC1 | -8% | -12% | -53% | 1.8µM* | 50µM* | .
CCOc1ccccc1N1CCN(CC(=O)Nc2nc(C)c(C(=O)N(C)C)s2)CC1 | -16% | -3% | 1% | 14µM* | -6% | -3
CCOc1ccc(-c2n[nH]c(=S)n2Cc2ccccc2)cc1 | -14% | 0% | 17% | 45µM* | -10% | -2
CC(C)CCNCC(=O)NC(c1ccccc1)c1ccccc1 | -3% | -4% | 13% | 32µM* | 56µM* | -5
C/C=C/c1ccc(OCC(O)CNCC(c2ccc(OC)cc2)N(C)C)c(OC)c1 (stereo not drawn) | 2% | -1% | -15% | 22µM* | 18µM* | -3
O=S(=O)(c1ccc(Br)cc1)N1CCOCC1 | . | . | 13% | 6% | . | .
CCN(CC)c1ccc(NS(=O)(=O)c2ccc3c(c2)CCCN3C(C)=O)c(C)c1 | . | 14% | -5%[57 µM] | 50µM* | 40µM* | .
O=C(OCCOc1ccccc1F)c1cccc(S(=O)(=O)N2CCOCC2)c1 | 1% | -5% | 75% | 1% | 15% | 0
CCOC(=O)c1cc(CC)sc1NC(=O)C1CC1 | -5% | -8% | 92% | 49% | 38% | .
C[C@]12C(=O)N(c3ccc(Cl)cc3)C(=O)N1[C@@H]1c3ccccc3OC[C@@H]1[C@H]2c1ccccc1 | -5% | . | 29% | -19% | . | 5
O=[N+]([O-])c1ccc(Nc2ccc(N3CCOCC3)cc2)c([N+](=O)[O-])c1 | -18% | -5% | 32µM* | ? | 11µM* | 0
CCCCC(=O)Nc1ccc(C(=O)NNC(=O)c2ccc(C)c(Br)c2)cc1 | -10% | -24% | -10% | 56µM* | -35% | -10
CCc1sc(C(=O)N(CCCOC)c2c(N)n(CC(C)C)c(=O)[nH]c2=O)cc1C | -10% | -1% | 30% | -7% | -5% | -1
O=C1CCN(C(=O)c2ccc(Cl)cc2)N1 | -11% | -9% | 9% | 89µM* | 56µM* | -1
O=[N+]([O-])c1cccnc1Oc1ccc(F)cc1 | -12% | 1% | -26% | -14% | -25% | -1
Cc1cc(C)c(S(=O)(=O)/N=C2\C=C(NS(=O)(=O)c3ccccc3)C(=O)c3ccccc32)c(C)c1 | 24µM* | -13% | ? | 13µM* | 5.6µM* | -23
Cc1cn([C@H]2C[C@H](O)[C@@H](CCC(=O)NCCCc3ccccc3)O2)c(=O)[nH]c1=O | -4% | . | . | . | . | 0
CN(C)CC1CCC/C(=C\c2ccc(OC(=O)/C=C/c3ccc(Cl)c(Cl)c3)cc2)C1=O (stereo not drawn) | -19% | . | 0% | -12% | . | -2
O=C(N/C(=C\c1cccc([N+](=O)[O-])c1)C(=O)N1CCOCC1)c1ccco1 | ? | -3% | -2% | -13%[57.1 µM] | 0% | -1
SMILES | PLK1 PBD inh | KAT2A inh | HP1b binding inh | JMJD2A Tudor inh | BAZ2B inh | PI5P4K alpha inh
COc1ccc(CCCC(=O)Nc2ccc(F)cc2)cc1 | 21µM* | 2% | ? | ? | 11% | -8
Cc1nc(N)ncc1CCC1OCCO1 | 4% | . | . | . | . | -1
O=C(O)c1cc(NS(=O)(=O)c2cccs2)cc(NS(=O)(=O)c2cccs2)c1 | 5% | -5% | 28% | -7% | 6% | -14
Cc1ccc(O)c(C(=O)c2cnn(-c3ccccc3)c2)c1 | 3.4µM* | -25% | -6% | 16µM* | -6% | ?
O=C(O)c1ccccn1 | -10% | -6% | 27% | 4µM* | 2.8µM* | 4
COC1=C(N)C(=O)c2nc(-c3nc(C(=O)O)c(C)c(-c4ccc(OC)c(OC)c4O)c3N)ccc2C1=O | -26% | 49% | -23% | 89µM* | 2% | -12
Cc1ccc(NC(=S)NCc2ccc3[nH]c4c(c3c2)CCCC4)cc1 | -24% | -5% | ? | 50µM* | 35µM* | 7
O=[N+]([O-])c1cc(CN2CCC(O)CC2)ccc1Cl | 10% | 1% | ? | 0.89µM* | 50µM* | -4
Cc1ccccc1CN1CCC(n2nccc2NC(=O)CCOc2ccccc2)CC1 | -14% | -4% | 17% | -16% | -21% | 3
O=c1ccc2cc(S(=O)(=O)Nc3ccc(Br)cc3)ccc2o1 | -11% | 1% | 8% | -23% | ? | 3
COc1cccc(CN2CCC(C(=O)N3CCN(Cc4ccc5c(c4)OCO5)CC3)CC2)c1 | -6% | ? | ? | 0.89µM* | -10% | 2
Cc1cccc(-n2c(C)cc(C(=O)C(=O)Nc3nncs3)c2C)c1 | . | -6% | 29% | -10% | -2% | .
CCn1cc(C(=O)NCCc2ccc(Cl)cc2)c(=O)c2cc(S(=O)(=O)N(C)C3CCCCC3)ccc21 | . | -5% | 0% | -28% | . | .
CCCN(CC(=O)Nc1ccccc1OC)C(=O)CN1C(=O)NC(C)(C)C1=O | -10% | . | . | . | . | -1
